Test results as given in the supplement of paper PMC6555819.

How the values were obtained:
Test in all cases: PBM binding z-score (relative to random genomic background probes); higher = stronger binding; sequences stand for … in GC…GCGATTGACAGCGTAGAATGAAGG
[1] = tested on: FXR:RXRa (NR concentration 270 nM, RXRa partner concentration 90 nM)
In short: (§1)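 Each nuclear receptor dimer, without ligand, was incubated for 1 h on custom Agilent 4×180K protein-binding microarrays. Binding was detected with antibodies against each partner (one per run), and scanned fluorescence was regression-normalized. The binding z-scores are referenced to random human genomic background probes.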

[2] = tested on: LXRa:RXRa (NR concentration 270 nM, RXRa partner concentration 90 nM)
In short: as §1

[3] = tested on: LXRa homodimer (NR concentration 270 nM)
In short: as §1

[4] = tested on: LXRb:RXRa (NR concentration 270 nM, RXRa partner concentration 90 nM)
In short: as §1

[5] = tested on: LXRb homodimer (NR concentration 270 nM)
In short: as §1

[6] = tested on: PPARa:RXRa (NR concentration 270 nM, RXRa partner concentration 90 nM)
In short: as §1

[7] = tested on: PPARg:RXRa (NR concentration 180 nM, RXRa partner concentration 90 nM)
In short: as §1

[8] = tested on: PPARg:RXRa 270nM:90nM, anti-RXR (NR concentration 270 nM, RXRa partner concentration 90 nM)
In short: as §1

[9] = tested on: PPARg:RXRa 30nM:10nM, anti-RXR (NR concentration 30 nM, RXRa partner concentration 10 nM)
In short: as §1

[10] = tested on: PPARg:RXRa 90nM:30nM, anti-RXR (NR concentration 90 nM, RXRa partner concentration 30 nM)
In short: as §1

[11] = tested on: PPARg:RXRa DBDmut IVT, anti-RXR (DBD mutation: RXRa K156A/R161A, NR concentration 270 nM, RXRa partner concentration 90 nM)
In short: as §1

[12] = tested on: PPARg:RXRa IVT, anti-PPARg (NR concentration 270 nM, RXRa partner concentration 90 nM)
In short: as §1

[13] = tested on: PPARg DBDmut:RXRa IVT, anti-PPARg (DBD mutation: PPARg1 K132A/R137A, NR concentration 270 nM, RXRa partner concentration 90 nM)
In short: as §1

[14] = tested on: PPARg DBDmut IVT, anti-PPARg (DBD mutation: PPARg1 K132A/R137A, NR concentration 270 nM)
In short: as §1

[15] = tested on: PPARg homodimer (NR concentration 180 nM)
In short: as §1

[16] = tested on: PXR:RXRa (NR concentration 270 nM, RXRa partner concentration 90 nM)
In short: as §1

[17] = tested on: PXR homodimer (NR concentration 270 nM)
In short: as §1

[18] = tested on: RARa:RXR (NR concentration 270 nM, RXRa partner concentration 90 nM)
In short: as §1

[19] = tested on: RARa homodimer (NR concentration 270 nM)
In short: as §1

[20] = tested on: RARb:RXRa (NR concentration 270 nM, RXRa partner concentration 90 nM)
In short: as §1

Row | Sequence | PBM binding z-score [1] | PBM binding z-score [2] | PBM binding z-score [3] | PBM binding z-score [4] | PBM binding z-score [5] | PBM binding z-score [6] | PBM binding z-score [7] | PBM binding z-score [8] | PBM binding z-score [9] | PBM binding z-score [10] | PBM binding z-score [11] | PBM binding z-score [12] | PBM binding z-score [13] | PBM binding z-score [14] | PBM binding z-score [15] | PBM binding z-score [16] | PBM binding z-score [17] | PBM binding z-score [18] | PBM binding z-score [19] | PBM binding z-score [20]
1 | CTCGAAAGGTAGGTTGAGGTGAGTATACGGATAA | 0.719 | -0.128 | -0.2 | -0.0661 | -0.508 | 0.424 | 0.0538 | 0.173 | 0.0647 | 0.104 | -0.151 | 0.611 | 0.405 | 0.253 | 0.0947 | 0.293 | -0.116 | 0.461 | -0.0281 | 0.475
2 | CCGAGCAGGCCAGGGTCACTCAAGCATTTCGCTT | 2.23 | 1.75 | -0.467 | 2.16 | -1.08 | 2.97 | 0.393 | 1.19 | -0.201 | 0.482 | -0.216 | 0.461 | -1.99 | -1.55 | 1.51 | 2.78 | -0.479 | 3.47 | -0.256 | 2.65
3 | CCAACTGGGCCATTCAGAGGTCATTGATCATATG | 3 | 4.24 | 6.53 | 3.67 | 0.435 | 3.9 | 2.89 | 3.16 | 0.622 | 2.16 | 5.18 | 4.66 | 0.485 | -0.774 | 4.42 | 5.05 | 2.64 | 4.72 | 0.73 | 3.02
4 | TCATATAGGCAAATGCTAGGTGAAAGTCCGATCT | 0.729 | 0.526 | -0.00307 | 0.0683 | -0.278 | 0.735 | 0.411 | 1.55 | 3.12 | 2.14 | 2.29 | 0.809 | 0.452 | 0.623 | 0.286 | 0.34 | 0.108 | 0.528 | 0.507 | 0.0925
5 | TGAATGAGGTTATAAGAGCAGGGAACGTTGCAAA | 1.63 | 1.78 | -0.152 | 0.923 | -0.0285 | 2.86 | 1.32 | 2.13 | 0.717 | 1.52 | 1.21 | 1.65 | 0.835 | 0.627 | 0.672 | 0.661 | -0.193 | 1.39 | 0.226 | 1.29
6 | ACTTACGGGTCAAAGAGGTTATAGCACGCGTATA | 6.96 | 5.48 | 1.34 | 4.61 | 0.72 | 5.71 | 5.28 | 5.31 | 2.31 | 4.28 | 3.17 | 3.85 | 1.03 | 1.26 | 3.6 | 4.91 | 2.73 | 4.84 | 1.4 | 3.99
7 | ACTTACGGGTCAACGAGGTTCTAGCACGCGTATA | 6.65 | 4.04 | 0.325 | 3.66 | 0.336 | 5.59 | 5.12 | 4.83 | 1.82 | 3.67 | 3.33 | 3.8 | 1.11 | 0.889 | 2.64 | 4.32 | 0.435 | 4.17 | 0.866 | 4.12
8 | CCTACTGGGCCAGAGGTCATTGATTCCAATGCTC | 3.89 | 4.31 | 4.08 | 4.28 | 0.315 | 5.3 | 9.61 | 8.53 | 9.24 | 9.4 | 3.69 | 4.99 | 0.0395 | -0.7 | 2.97 | 4.8 | 1.58 | 4.62 | 0.505 | 3.63
9 | CGTCGAAGGTCAGCAGGTCAGTGAAAGCGACGTG | 5.54 | 3.8 | 0.42 | 3.06 | -0.433 | 4.76 | 4.28 | 4.81 | 1.5 | 2.88 | 2.98 | 3.25 | -0.047 | -1.4 | 4.2 | 3.44 | 0.233 | 4.8 | 1.59 | 5.24
10 | TAGCCTAGGTCATTCAGGGCCCAGTATAGAAAGC | 4.66 | 3.59 | 0.608 | 2.37 | 0.858 | 3.62 | 1.96 | 2.34 | 0.126 | 1.56 | 1.83 | 2.54 | 0.246 | -0.28 | 1.19 | 1.88 | -0.155 | 2.32 | -0.0549 | 3.54
11 | TCAGACAGGTGATGGTAACTCAGGTACGCAGTCG | 0.415 | 0.602 | 0.0587 | 0.648 | -0.117 | 1.16 | 0.601 | 1.7 | 3.35 | 2.55 | 2.18 | 0.496 | -0.328 | -0.349 | 0.0712 | 0.333 | 0.496 | 0.242 | 0.298 | 0.566
12 | CGAACTAGGTCAGAACAGGACAGCGAAGGATGAT | 1.13 | 0.841 | -0.226 | 0.393 | -0.43 | 3.3 | 5.21 | 4.4 | 1.79 | 3.38 | 6.88 | 7.17 | 2.58 | 2.2 | 1.18 | 0.861 | -0.18 | 1.86 | 0.0245 | 2.88
13 | CCAGCTAGGTCAATGGTCAGCTAAAGCAGCTCGC | 2.92 | 2.06 | -0.24 | 1.27 | -0.685 | 3.2 | 5.08 | 5.75 | 3.27 | 5.34 | 4.9 | 4.47 | -0.141 | -0.0695 | 1.28 | 0.737 | -0.176 | 1.49 | -0.163 | 3.73
14 | TCATAGAGGTAATACAGGTGAAAGTCGGCATCTA | 0.717 | 1.43 | -0.283 | 0.754 | -0.377 | 1.85 | 0.997 | 1.86 | 3.1 | 2.46 | 2.41 | 1.82 | 0.716 | 0.411 | 0.49 | 0.522 | -0.0711 | 1.04 | 0.214 | 0.478
